The panel holds about 83,000 compounds, 20% with a hit somewhere; the sample as a whole holds those more often.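 Cells were grown in 96-well plates and exposed to the test compound at a single concentration for 48 hours; results are reported as percent growth, with values below 10 considered active.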 Activity calls are given as the source filed them.
Tested on: HL-60(TB) leukemia
Assay: NCI-60 one-dose screen, 48 h (100 = growth as untreated, 0 = no growth, -100 = all killed)
Settings: 10 µM unless noted

SMILES	growth
c1ccc2c(-c3c[nH]c4ccccc34)c3c(cc2c1)[nH]c1ccccc13	51.5% (inactive)
COc1ccc(C2=Nn3c(nnc3-n3nc(C)cc3C)SC2)cc1	-29% (active)
Cc1cccc(C)c1NCc1nnc(-c2ccco2)o1	97.5% (inactive)
COc1ccc(S(=O)(=O)NCCCNc2nccc(-c3c(-c4cccc([N+](=O)[O-])c4)nc4sccn34)n2)cc1	22.9% (inactive)
C=C1C(=O)O[C@H]2[C@H]1CC/C(COC(=O)/C=C\C(=O)NCc1ccc(Cn3c(=O)sn(CCI)c3=O)cc1)=C\CC[C@@]1(C)O[C@@H]21	-34.7% (active)
CN1CCCN(C(c2ccccc2)c2ccc(Br)cc2)CC1 (configuration not stated)	110% (inactive)
Cc1ccc(N=C=C(c2ccccc2)c2ccccc2)cc1	18.6% (inactive)
COc1ccc(/C(Cl)=N/N=C(\Cl)c2cc(OC)c(OC)c(OC)c2)cc1OC(C)=O	81.2% (inactive)
CC(C)(C)c1nn(-c2ccccc2)c2c1CC1(CN2Cc2ccc3c(c2)OCO3)C(=O)c2ccccc2C1=O	102% (inactive)
C[C@H](Oc1cc(-c2cnn(C3CCNCC3)c2)cnc1N)c1c(Cl)ccc(F)c1Cl	58.3% (inactive)
COC1C(O)CC(OC2CC(OC3CC(O[C@@H]4C(=O)c5c(cc6cc(OC7CC(OC8CC(O)C(O)C(C)O8)C(O)C(C)O7)c(C)c(O)c6c5O)CC4[C@H](OC)[C@@H](O)C(C)=O)OC(C)C3O)OC(C)C2O)OC1C (some centres not stated)	14.3% (inactive)
COc1cc(C(F)(F)F)ccc1-c1cc(-c2ccc(F)cc2)n[nH]1	115% (inactive)
